Measurements as given in the supplement of paper PMC10849652.
The full data set covers some 7,900 targets. This sample favours those with a hit. About 0.6% of all pairs of compound and target were hits. Values without a mark were called inactive.

What was measured:
Experiment in all cases: log2 fold change, soluble protein after heating vs DMSO (PISA); higher = thermal stabilisation; K562 cells, 10 uM, 30 min; active = over 0.2 and 3.5 SD of the protein, either way, in both replicates (recomputed)
[1] = compound: COC1=CC=C(C=C1)CN2C=CC3=C2C=C(C=C3)C(=O)NO
How it was run: (§1)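 K562 cells at 2×10^6 cells/mL were treated with 10 μM compound for 30 min. Aliquots were heated for 3 min across 48°C-58°C, pooled, and extracted in PBS with 0.5% NP-40 at 4°C; soluble protein was the supernatant after 21,000xg for 90 min. Soluble protein was quantified by TMTpro 16plex LC-MS/MS with channel sums equalised, and reported as log2 fold change in thermal stability against DMSO controls, with values from duplicates.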

filanesib = compound: CON(C)C(=O)N1N=C(c2cc(F)ccc2F)S[C@@]1(CCCN)c1ccccc1 [filanesib]
How it was run: as §1

zotarolimus = compound: CO[C@H]1C[C@@H]2CC[C@@H](C)[C@@](O)(O2)C(=O)C(=O)N2CCCC[C@H]2C(=O)O[C@H]([C@H](C)C[C@@H]2CC[C@H](n3cnnn3)[C@H](OC)C2)CC(=O)[C@H](C)/C=C(\C)[C@@H](O)[C@@H](OC)C(=O)[C@H](C)C[C@H](C)/C=C/C=C/C=C/1C [zotarolimus]
How it was run: as §1

idasanutlin = compound: COc1cc(C(=O)O)ccc1NC(=O)[C@@H]1N[C@@H](CC(C)(C)C)[C@](C#N)(c2ccc(Cl)cc2F)[C@H]1c1cccc(Cl)c1F [idasanutlin]
How it was run: as §1

alisertib = compound: COc1cc(Nc2ncc3c(n2)-c2ccc(Cl)cc2C(c2c(F)cccc2OC)=NC3)ccc1C(=O)O [alisertib]
How it was run: as §1

[2] = compound: COc1cc2nc(-c3cc(F)ccc3O)nc(N[C@@H]3CNC[C@H]3C(C)(C)O)c2cc1OC
How it was run: as §1

gefitinib = compound: COc1cc2ncnc(Nc3ccc(F)c(Cl)c3)c2cc1OCCCN1CCOCC1 [gefitinib]
How it was run: as §1

[3] = compound: COc1cccc2cc(-c3nc([C@H]4CC[C@H](C(=O)O)CC4)n4ncnc(N)c34)[nH]c12
How it was run: as §1

lapatinib = compound: CS(=O)(=O)CCNCc1ccc(-c2ccc3ncnc(Nc4ccc(OCc5cccc(F)c5)c(Cl)c4)c3c2)o1 [lapatinib]
How it was run: as §1

pictilisib = compound: CS(=O)(=O)N1CCN(Cc2cc3nc(-c4cccc5[nH]ncc45)nc(N4CCOCC4)c3s2)CC1 [pictilisib]
How it was run: as §1

[4] = compound: CS(=O)(=O)c1ccc(-c2cnc(N)c(C(=O)Nc3ccccc3)n2)cc1
How it was run: as §1

crizotinib = compound: C[C@@H](Oc1cc(-c2cnn(C3CCNCC3)c2)cnc1N)c1c(Cl)ccc(F)c1Cl [crizotinib]
How it was run: as §1

[5] = compound: C[C@@H]1COCCN1C2=NC(=NC(=C2)C3(CC3)S(=O)(=O)C)C4=C5C=CNC5=CC=C4
How it was run: as §1

[6] = compound: C[C@H](C1=CC=C(C=C1)C(=O)NC2=C3C=CNC3=NC=C2)N
How it was run: as §1

duvelisib = compound: C[C@H](Nc1ncnc2nc[nH]c12)c1cc2cccc(Cl)c2c(=O)n1-c1ccccc1 [duvelisib]
How it was run: as §1

gandotinib = compound: Cc1cc(Nc2cc(CN3CCOCC3)c3nc(C)c(Cc4ccc(Cl)cc4F)n3n2)n[nH]1 [gandotinib]
How it was run: as §1

tozasertib = compound: Cc1cc(Nc2cc(N3CCN(C)CC3)nc(Sc3ccc(NC(=O)C4CC4)cc3)n2)n[nH]1 [tozasertib]
How it was run: as §1

[7] = compound: Cc1cc(SCc2sc(-c3ccc(C(F)(F)F)cc3)nc2C)ccc1OCC(=O)O
How it was run: as §1

doramapimod = compound: Cc1ccc(-n2nc(C(C)(C)C)cc2NC(=O)Nc2ccc(OCCN3CCOCC3)c3ccccc23)cc1 [doramapimod]
How it was run: as §1

ispinesib = compound: Cc1ccc(C(=O)N(CCCN)[C@@H](c2nc3cc(Cl)ccc3c(=O)n2Cc2ccccc2)C(C)C)cc1 [ispinesib]
How it was run: as §1

Chain of UniProt O60749 (O60749 whole entry, looked up): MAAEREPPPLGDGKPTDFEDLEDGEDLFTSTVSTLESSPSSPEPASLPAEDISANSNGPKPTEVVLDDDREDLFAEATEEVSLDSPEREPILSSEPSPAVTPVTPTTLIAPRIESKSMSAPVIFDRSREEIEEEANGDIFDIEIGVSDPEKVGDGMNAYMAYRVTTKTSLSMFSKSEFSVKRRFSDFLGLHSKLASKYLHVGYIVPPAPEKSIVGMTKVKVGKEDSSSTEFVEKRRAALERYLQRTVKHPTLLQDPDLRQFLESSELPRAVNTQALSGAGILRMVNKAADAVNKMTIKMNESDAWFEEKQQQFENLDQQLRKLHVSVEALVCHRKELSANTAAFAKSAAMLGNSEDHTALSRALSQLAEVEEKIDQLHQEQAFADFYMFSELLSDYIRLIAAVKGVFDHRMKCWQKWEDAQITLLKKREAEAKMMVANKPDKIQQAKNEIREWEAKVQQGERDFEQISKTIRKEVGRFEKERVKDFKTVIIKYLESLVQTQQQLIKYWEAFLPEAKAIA
Chain of UniProt Q8TCT7 (Q8TCT7 whole entry, looked up): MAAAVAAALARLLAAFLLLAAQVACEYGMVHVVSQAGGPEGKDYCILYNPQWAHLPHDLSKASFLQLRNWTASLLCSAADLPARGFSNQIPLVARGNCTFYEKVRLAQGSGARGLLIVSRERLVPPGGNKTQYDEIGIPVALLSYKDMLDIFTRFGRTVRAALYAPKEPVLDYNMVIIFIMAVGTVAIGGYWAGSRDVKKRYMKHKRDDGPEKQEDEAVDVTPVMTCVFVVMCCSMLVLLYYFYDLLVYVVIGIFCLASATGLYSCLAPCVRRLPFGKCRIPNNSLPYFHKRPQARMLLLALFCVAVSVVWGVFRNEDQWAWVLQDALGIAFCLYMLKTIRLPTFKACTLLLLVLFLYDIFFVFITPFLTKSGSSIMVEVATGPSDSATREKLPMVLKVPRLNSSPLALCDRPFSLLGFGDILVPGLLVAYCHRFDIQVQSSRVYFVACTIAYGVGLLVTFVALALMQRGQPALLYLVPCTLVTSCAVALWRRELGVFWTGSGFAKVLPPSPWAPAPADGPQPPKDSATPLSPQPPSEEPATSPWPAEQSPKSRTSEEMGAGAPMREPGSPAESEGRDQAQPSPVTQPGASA
Chain of UniProt Q02447 (Q02447 whole entry, looked up): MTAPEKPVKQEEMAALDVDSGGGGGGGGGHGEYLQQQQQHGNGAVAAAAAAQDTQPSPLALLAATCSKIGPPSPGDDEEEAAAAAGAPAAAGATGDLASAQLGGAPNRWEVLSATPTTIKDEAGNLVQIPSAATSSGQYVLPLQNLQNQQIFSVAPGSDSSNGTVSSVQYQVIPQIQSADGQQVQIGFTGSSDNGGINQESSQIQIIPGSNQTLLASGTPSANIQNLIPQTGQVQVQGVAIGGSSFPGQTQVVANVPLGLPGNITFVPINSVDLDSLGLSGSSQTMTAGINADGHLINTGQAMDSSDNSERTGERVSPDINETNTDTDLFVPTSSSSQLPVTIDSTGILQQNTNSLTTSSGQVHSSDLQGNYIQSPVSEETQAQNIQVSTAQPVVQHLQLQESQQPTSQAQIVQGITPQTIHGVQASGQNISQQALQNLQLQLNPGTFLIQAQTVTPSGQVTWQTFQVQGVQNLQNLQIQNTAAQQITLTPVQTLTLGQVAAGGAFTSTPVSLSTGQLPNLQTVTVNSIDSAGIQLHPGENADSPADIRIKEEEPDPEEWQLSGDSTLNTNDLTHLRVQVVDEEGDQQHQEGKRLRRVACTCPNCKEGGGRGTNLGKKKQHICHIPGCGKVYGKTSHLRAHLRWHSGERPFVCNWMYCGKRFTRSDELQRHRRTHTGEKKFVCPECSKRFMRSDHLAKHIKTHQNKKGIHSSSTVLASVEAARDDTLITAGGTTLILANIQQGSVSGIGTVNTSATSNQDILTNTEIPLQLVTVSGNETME
Chain of UniProt Q05519 (Q05519 whole entry, looked up): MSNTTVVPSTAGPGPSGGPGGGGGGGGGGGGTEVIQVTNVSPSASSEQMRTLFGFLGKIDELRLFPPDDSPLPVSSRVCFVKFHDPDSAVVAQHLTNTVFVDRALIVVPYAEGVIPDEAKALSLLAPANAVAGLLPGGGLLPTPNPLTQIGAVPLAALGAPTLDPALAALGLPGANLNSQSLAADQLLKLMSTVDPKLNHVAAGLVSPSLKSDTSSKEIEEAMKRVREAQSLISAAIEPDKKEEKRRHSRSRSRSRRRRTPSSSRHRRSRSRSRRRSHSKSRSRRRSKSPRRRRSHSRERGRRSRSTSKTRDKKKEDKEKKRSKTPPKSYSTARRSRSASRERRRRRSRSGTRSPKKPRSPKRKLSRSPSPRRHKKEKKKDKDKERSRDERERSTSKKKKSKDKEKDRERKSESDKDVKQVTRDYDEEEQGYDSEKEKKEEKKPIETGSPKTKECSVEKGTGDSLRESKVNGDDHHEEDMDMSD
Chain of UniProt Q96DW6 (Q96DW6 whole entry, looked up): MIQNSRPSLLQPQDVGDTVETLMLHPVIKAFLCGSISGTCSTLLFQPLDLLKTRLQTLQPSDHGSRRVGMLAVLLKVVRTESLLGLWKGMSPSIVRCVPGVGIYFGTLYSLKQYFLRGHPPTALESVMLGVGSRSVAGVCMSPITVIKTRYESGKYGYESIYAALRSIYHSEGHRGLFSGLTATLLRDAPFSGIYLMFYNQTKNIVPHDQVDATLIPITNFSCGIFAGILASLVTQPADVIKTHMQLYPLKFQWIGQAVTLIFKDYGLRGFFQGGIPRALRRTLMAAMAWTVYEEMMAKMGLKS
Chain of UniProt P02786 (P02786 whole entry, looked up): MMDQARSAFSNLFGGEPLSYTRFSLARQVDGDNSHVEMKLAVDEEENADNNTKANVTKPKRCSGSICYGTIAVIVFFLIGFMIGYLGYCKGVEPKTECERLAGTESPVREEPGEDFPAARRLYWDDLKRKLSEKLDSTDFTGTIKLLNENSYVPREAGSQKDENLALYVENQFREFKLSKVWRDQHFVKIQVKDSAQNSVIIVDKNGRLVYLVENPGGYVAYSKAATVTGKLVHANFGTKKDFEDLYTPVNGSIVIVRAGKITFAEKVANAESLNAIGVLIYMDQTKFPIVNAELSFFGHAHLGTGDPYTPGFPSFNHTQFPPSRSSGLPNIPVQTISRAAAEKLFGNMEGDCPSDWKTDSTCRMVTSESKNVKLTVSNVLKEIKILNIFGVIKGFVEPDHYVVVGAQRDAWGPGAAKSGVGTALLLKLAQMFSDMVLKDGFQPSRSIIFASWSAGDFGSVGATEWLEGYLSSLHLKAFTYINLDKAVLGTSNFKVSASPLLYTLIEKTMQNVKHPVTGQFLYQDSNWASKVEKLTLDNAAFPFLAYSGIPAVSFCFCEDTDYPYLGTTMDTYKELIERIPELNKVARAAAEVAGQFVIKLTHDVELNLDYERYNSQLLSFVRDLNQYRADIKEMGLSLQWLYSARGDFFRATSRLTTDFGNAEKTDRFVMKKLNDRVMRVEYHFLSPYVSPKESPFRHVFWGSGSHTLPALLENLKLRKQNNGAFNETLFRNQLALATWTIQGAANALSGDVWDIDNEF
Chain of UniProt Q9UDY2 (Q9UDY2 whole entry, looked up): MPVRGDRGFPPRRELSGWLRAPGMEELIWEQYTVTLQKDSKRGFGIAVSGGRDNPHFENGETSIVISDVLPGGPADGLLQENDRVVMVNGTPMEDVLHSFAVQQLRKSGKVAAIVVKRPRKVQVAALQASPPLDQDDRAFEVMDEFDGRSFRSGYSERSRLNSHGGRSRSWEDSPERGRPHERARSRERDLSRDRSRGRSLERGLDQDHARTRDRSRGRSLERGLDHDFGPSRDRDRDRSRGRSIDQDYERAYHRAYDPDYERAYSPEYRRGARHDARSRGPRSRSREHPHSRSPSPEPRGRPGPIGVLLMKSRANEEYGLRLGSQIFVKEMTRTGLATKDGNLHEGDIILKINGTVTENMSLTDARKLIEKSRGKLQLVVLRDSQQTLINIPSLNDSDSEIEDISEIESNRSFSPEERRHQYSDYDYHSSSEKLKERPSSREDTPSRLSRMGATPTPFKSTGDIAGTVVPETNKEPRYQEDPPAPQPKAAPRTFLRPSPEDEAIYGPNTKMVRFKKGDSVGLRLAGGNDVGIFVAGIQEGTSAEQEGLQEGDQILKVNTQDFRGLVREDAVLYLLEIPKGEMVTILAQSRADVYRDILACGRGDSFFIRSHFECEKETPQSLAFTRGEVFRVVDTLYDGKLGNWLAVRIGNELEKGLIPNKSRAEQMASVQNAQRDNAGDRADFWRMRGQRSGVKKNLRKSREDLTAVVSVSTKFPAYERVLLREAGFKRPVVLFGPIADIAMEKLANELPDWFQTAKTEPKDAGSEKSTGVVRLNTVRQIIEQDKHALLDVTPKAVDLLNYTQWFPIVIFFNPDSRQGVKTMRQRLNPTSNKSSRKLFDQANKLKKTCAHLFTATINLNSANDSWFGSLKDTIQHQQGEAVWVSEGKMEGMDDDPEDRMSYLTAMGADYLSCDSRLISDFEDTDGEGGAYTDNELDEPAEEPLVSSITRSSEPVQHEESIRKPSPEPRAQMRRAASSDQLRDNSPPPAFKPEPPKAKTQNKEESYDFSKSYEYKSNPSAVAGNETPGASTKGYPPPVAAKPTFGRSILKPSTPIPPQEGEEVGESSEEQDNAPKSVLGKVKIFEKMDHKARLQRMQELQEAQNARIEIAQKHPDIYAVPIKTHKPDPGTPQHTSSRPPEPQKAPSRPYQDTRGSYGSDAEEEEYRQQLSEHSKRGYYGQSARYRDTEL
Chain of UniProt Q9NYB0 (Q9NYB0 whole entry, looked up): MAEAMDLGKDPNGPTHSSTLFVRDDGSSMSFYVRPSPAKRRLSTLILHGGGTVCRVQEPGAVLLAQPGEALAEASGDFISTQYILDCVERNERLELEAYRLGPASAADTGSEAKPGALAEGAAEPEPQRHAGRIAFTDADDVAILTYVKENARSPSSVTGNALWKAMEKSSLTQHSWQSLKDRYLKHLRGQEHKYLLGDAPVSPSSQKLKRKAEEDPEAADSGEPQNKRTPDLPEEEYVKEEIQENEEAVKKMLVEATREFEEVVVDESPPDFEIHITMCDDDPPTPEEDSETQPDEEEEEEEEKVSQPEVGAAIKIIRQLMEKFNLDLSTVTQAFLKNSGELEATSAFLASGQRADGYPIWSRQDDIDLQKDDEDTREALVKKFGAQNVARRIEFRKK

Row | Target | log2 fold change [1] | log2 fold change (filanesib) | log2 fold change (zotarolimus) | log2 fold change (idasanutlin) | log2 fold change (alisertib) | log2 fold change [2] | log2 fold change (gefitinib) | log2 fold change [3] | log2 fold change (lapatinib) | log2 fold change (pictilisib) | log2 fold change [4] | log2 fold change (crizotinib) | log2 fold change [5] | log2 fold change [6] | log2 fold change (duvelisib) | log2 fold change (gandotinib) | log2 fold change (tozasertib) | log2 fold change [7] | log2 fold change (doramapimod) | log2 fold change (ispinesib)
1 | TERF2IP (UniProt Q9NYB0) | -0.034 | 0.052 | 0.045 | 0.025 | -0.032 | -0.119 | 0.013 | 0.025 | -0.008 | -0.036 | -0.021 | 0.085 | -0.072 | -0.099 | 0.016 | 0.028 | 0.108 | 0.005 | -0.019 | 0.044
2 | SRSF11 (UniProt Q05519) | 0.084 | 0.093 | 0.012 | -0.021 | -0.079 | 0.017 | 0.023 | 0.018 | 0 | -0.164 | -0.037 | 0.015 | 0.045 | -0.277 (active) | 0.021 | -0.068 | 0.004 | 0.067 | -0.015 | 0.08
3 | SNX2 (UniProt O60749) | 0.011 | -0.156 | 0.037 | 0 | 0.013 | -0.101 | -0.105 | 0.029 | 0.001 | -0.104 | -0.034 | -0.223 | 0.006 | -0.039 | -0.107 | -0.216 | -0.102 | 0.041 | -0.014 | -0.184
4 | SP1 (UniProt P08047) | -0.064 | 0.022 | -0.033 | -0.002 | -0.025 | -0.007 | -0.043 | 0.005 | -0.004 | 0.142 | 0.031 | -0.038 | -0.044 | 0.042 | 0.008 | 0.083 | 0.037 | 0.023 | 0.036 | -0.113
5 | SLC25A38 (UniProt Q96DW6) | -0.013 | -0.01 | -0.029 | -0.069 | -0.049 | 0.039 | 0.013 | 0.447 (active) | -0.02 | 0.04 | 0.146 | 0.105 | 0.045 | 0.002 | 0.088 | -0.035 | -0.003 | -0.058 | 0.001 | 0
6 | SPPL2B (UniProt Q8TCT7) | 0.025 | -0.223 | -0.016 | -0.01 | -0.113 | -0.05 | -0.061 | 0.084 | -0.002 | 0.292 (active) | 0.049 | -0.011 | -0.072 | 0.006 | 0.031 | -0.004 | -0.032 | -0.022 | 0.01 | -0.026
7 | TFRC (UniProt P02786) | 0.009 | -0.013 | -0.041 | -0.027 | -0.05 | 0.017 | 0.004 | 0.063 | -0.03 | 0.048 | 0.026 | -0.283 (active) | 0.012 | -0.018 | 0.047 | -0.011 | -0.01 | -0.023 | -0.012 | -0.059
8 | SPAST (UniProt Q9UBP0) | 0.03 | -0.028 | -0.006 | -0.038 | -0.1 | 0.096 | -0.019 | -0.042 | -0.019 | -0.041 | 0.002 | -0.074 | 0.043 | 0.001 | 0.069 | -0.025 | -0.01 | 0.15 | -0.078 | -0.001
9 | STK25 (UniProt O00506) | -0.06 | -0.006 | -0.039 | 0.006 | -0.055 | 0.076 | -0.061 | 0.038 | -0.047 | 0.053 | 0.04 | -0.2 | -0.011 | -0.026 | 0.051 | -0.074 | -0.027 | -0.001 | 0.019 | -0.071
10 | TJP2 isoform 7 (UniProt Q9UDY2) | 0.019 | 0.093 | 0.068 | -0.017 | -0.151 | -0.091 | 0.042 | 0.012 | 0.008 | 0.067 | 0.006 | -0.026 | 0.064 | -0.017 | 0.056 | -0.089 | 0.071 | 0.071 | 0.068 | -0.065
11 | SP3 (UniProt Q02447) | -0.001 | -0.008 | -0.024 | 0.052 | -0.084 | 0.037 | -0.038 | -0.04 | 0.016 | 0.041 | -0.005 | 0.013 | -0.071 | 0.123 | 0.031 | 0.086 | 0.032 | 0 | 0.089 | -0.046
12 | TAMM41 isoform 3 (UniProt Q96BW9) | -0.027 | -0.09 | -0.009 | -0.122 | 0.019 | -0.169 | -0.025 | 0.112 | 0.021 | 0.027 | 0.064 | -0.232 (active) | 0.073 | -0.016 | 0.032 | -0.04 | -0.036 | 0.05 | -0.048 | -0.249 (active)
